NTMT1 inh – blocks human N-terminal methyltransferase 1 activity. Q9BV86. NTMT1 MTase-Glo SAH luminescence, purified enzyme. Potency, µM (titrated, usually from 114 µM), inactives show top-dose activity change, negative = inhibition, usual class: inhibitors. 2.5% of 59,000 active. AID 1645870;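 note: potency is the fitted concentration of half-maximal effect; plate controls were DMSO vehicle for no effect and no enzyme for full effect; nearly all actives have a fitted effect of over 65% in size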
Target sequence (Q9BV86 whole entry, looked up): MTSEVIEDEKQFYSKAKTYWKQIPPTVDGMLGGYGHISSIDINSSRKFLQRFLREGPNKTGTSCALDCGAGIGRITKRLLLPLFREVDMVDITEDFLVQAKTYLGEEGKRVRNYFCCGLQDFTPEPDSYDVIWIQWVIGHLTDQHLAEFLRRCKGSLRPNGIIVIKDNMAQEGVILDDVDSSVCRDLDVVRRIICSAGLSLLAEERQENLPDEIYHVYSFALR
PTAP-TSG101 blk – TSG101-PTAP interaction inhibition, HIV-1 budding; Potency, µM (series often up to 115 µM), most hits filed as inhibitors; Q99816; 44,000 tested, under 10 active; Fluorescence polarization, FITC-PTAP peptide/Tsg101, 20 min; AID 1347069; note: potency is the fitted concentration of half-maximal effect; 0% is about no effect
Target sequence (Q99816 whole entry, looked up): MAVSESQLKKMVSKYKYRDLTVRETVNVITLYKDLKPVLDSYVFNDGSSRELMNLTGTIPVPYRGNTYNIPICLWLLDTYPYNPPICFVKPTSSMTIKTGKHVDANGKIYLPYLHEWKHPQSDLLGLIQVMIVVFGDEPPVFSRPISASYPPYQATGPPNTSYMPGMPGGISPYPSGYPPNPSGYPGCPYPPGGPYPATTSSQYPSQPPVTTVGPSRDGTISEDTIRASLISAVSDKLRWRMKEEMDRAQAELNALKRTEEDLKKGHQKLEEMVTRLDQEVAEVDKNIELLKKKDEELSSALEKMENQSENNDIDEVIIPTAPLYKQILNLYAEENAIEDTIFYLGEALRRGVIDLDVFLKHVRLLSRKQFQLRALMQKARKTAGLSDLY
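Read-out is FITC fluorescence polarization. Compounds were added to Tsg101 binding domain (10 uM final), then FITC-PTAP peptide (50 nM final), 20 min at r.t. Total S+P intensity flags fluorescent compounds.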
GALK inhibitor – GALK (human) enzyme inhibition | recombinant GALK, Kinase-Glo ATP luminescence, 1 h | P51570 | 44,000 tested, under 10 active | AID 1347072 | Potency, µM (highest dose often 57.5 µM), for the others: top-dose activity, negative = inhibition, most hits filed as inhibitors;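 note: plate controls were full GALK reaction for no effect and reaction lacking GALK for full effect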
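Reactions with and without enzyme served as controls. GALK at 5 nM phosphorylates 100 uM galactose using 35 uM ATP (HEPES pH 8.0, Mg2+) for 1 h at RT, with luminescence read 10 min after adding Kinase-Glo Plus.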
OvCa metastasis – inhibitors of ovarian cancer cell adhesion and invasion in omental model. SKOV3ip1-GFP adhesion/invasion on 3D omental model, fluorescence. 0.1% of 46,000 active. Potency, µM (top dose mostly 45.8 µM), without a hit: top-dose activity change, negative = inhibition, hits mostly inhibitors;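 note: potency is the fitted concentration of half-maximal effect; plate controls were DMSO wells for no effect and tomatine positive control wells for full effect; nearly all actives have a fitted effect of over 65% in size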
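qHTS, 4-pt dose (0.36-46 umol/L); SKOV3ip1-GFP, 1,200 cells/well, no FBS; primary omental fibroblast/mesothelial co-culture 48 h pre-grown; 2 h RT + 16 h 37 C; PBS wash, 4% PFA; GFP count 488/509 nm.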
DRV1 agonist – GPR32 (DRV1) agonism, beta-arrestin recruitment | CHO-K1 GPR32 beta-arrestin PathHunter luminescence, 90 min; zero percent set by DMSO-only wells | activation, % at 76.9 µM | 2.5% of 48,000 active;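 active = activation of at least 60% and not above a set upper limit, about 1 call in 100 departs from these limits; inconclusive = activation of 40% to 60%, or above that upper limit; inactive = activation under 40%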; note: 0% is about no effect
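CHO-K1 cells stably expressing ProLink-tagged GPR32 and Enzyme Activator-tagged beta-arrestin were seeded at 2,500 cells/well overnight, exposed to compounds for 90 min at 37 °C, then read by beta-Gal complementation chemiluminescence after 1 h detection reagent.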
B2AR arrestin ag – agonists recruiting beta-arrestin to human beta2-adrenergic receptor | P07550 | HTLA Tango cells, beta-arrestin recruitment, luciferase luminescence, 18 h | Potency, µM (top dose mostly 46.1 µM), hits mostly activators | 44,000 tested, under 10 active;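 note: potency is the fitted concentration of half-maximal effect; 0% = DMSO and full agonism = EC100 isoproterenol or metaproterenol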
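Luminescence read-out: arrestin recruitment to recombinant beta2-AR releases tTA, inducing luciferase. Cells exposed 18 hr at 37 degrees C to up to 46 microM compound; %Activity from corrected signal, concentration-response curves classified by r2, magnitude and efficacy.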
Active calls of the source: *; i = inactive; ? = inconclusive; nt = no result given; ! = not active in a repeat; [ ] = another dose, or the depositor's remark. Sampled rows, rich in hits. Any-hit rate of the full collection: about 3.8%. Unless noted, calls come from the whole dose curve; as a rule, active = well fitted curve in the direction sought with a large enough effect; inconclusive = small, poorly fitted or top-dose-only effect, or another doubt; inactive = no such curve, though single readings can be large; an effect the other way counts as inactive or inconclusive.

SMILES	NTMT1 inh	PTAP-TSG101 blk	GALK inhibitor	OvCa metastasis	DRV1 agonist	B2AR arrestin ag
Cc1nnc(NCc2ccc(Cl)cc2)c2c1nnn2Cc1ccc(F)cc1	3%	i	-13%	3%	3	i
Cc1cc(Br)ccc1NC(=O)c1coc(=O)c2ccccc12	7%	i	-2%	5%	72*	i
COc1cc2c(Nc3ccc(Cl)c(Cl)c3F)ncnc2cc1OCC1C[C@@H]2CN(C)C[C@H]2C1	24µM*	nt	nt	-26%	nt	nt
CC1CCCCN1c1nc(-c2ccc(C(C)(C)C)cc2)nc2ccccc12 (stereo unspecified)	7%	i	2%	i	-23	i
COc1ccc(Cl)cc1NC(=O)Cn1nnc(C(=O)NCc2ccc3c(c2)OCO3)c1N	-2%	i	1%	-4%	112*	i
Cc1ccc(-c2csc(=Nc3ccccc3)n2CCCO)cc1	-5%	i	8%	4%	86*	i
COc1cc2nc(N3CCCC3)nc(NCCCCCN3CCCC3)c2cc1OC	32µM*	nt	nt	nt	nt	nt
CC(C)OCCCNc1sc(S(=O)(=O)c2ccccc2)nc1S(=O)(=O)c1ccc(Cl)cc1	22%	i	1%	6%	-16	i
CCOC(=O)c1cnc2cc(C(F)(F)F)ccc2c1N1CCN(c2ccc(F)cc2)CC1	6%	i	3%	2%	-12	i
Cc1ccc(NC(=O)/C(C#N)=C/c2cc(C)n(-c3ccc(Br)cc3)c2C)cc1C	-9%	i	-18%	?	63*	i
Oc1c(C(Nc2ccccn2)c2ccccc2)cc(Cl)c2cccnc12 (stereo unspecified)	1%[57.5 µM]	nt	nt	nt	nt	nt
COc1ccccc1NC(=O)C1CCCN(c2nnc(C)c3c(C)n(-c4ccccc4)nc23)C1 (stereo unspecified)	-1%	i	0%	2%	3	i
CCC(C)(C)C1CCc2c(sc(NC(=O)c3ccc(Br)cc3)c2C#N)C1 (stereo unspecified)	16%[57.5 µM]	nt	nt	nt	nt	nt
Cc1ccc(-n2ncc(C(=O)N3CCN(c4cccc(C)c4C)CC3)c2C2CCNCC2)c(C)c1	79µM*	i	-2%	?	23	i
COc1ccccc1C1Nc2ccccc2-n2c(-c3ccccc3)c3c(=O)n(C)c(=O)n(C)c3c21 (stereo unspecified)	nt	i	2%	i	-15	i
CCS(=O)(=O)c1ncc(Cl)c(C(=O)NCc2ccccc2)n1	-2%	i	2%	10µM*	-13	i
CC(C)(C)c1ccc(OCC(=O)Nc2ccc(S(=O)(=O)Nc3ncccn3)cc2)cc1	4%	i	-2%	-6%	79*	i
OCCN1CCN(CC/C=C2/c3ccccc3Sc3ccc(C(F)(F)F)cc32)CC1	?	nt	nt	nt	62*!	nt
Cc1nc2cccnc2n1C1CCN(C(=O)Nc2ccc(Cl)cc2)CC1	4%	i	-4%	i	88*	i
CCc1ccc(OCC(=O)N(Cc2cccs2)c2ccc(Cl)cc2)cc1	-2%	i	6%	66%	10	i
CC(C)c1ccc(NC(=O)Cn2c(=O)oc3cc(S(=O)(=O)N4CCCC4)ccc32)cc1	0%	i	5%	34%	97*	i
CN1C(=O)CC[C@H]1c1cccnc1	-15%[57.5 µM]	nt	nt	nt	4	nt
CSc1ccc(CCNC(=O)c2cc3n(n2)CCCN(Cc2ccc(C)cc2)C3=O)cc1	-2%	i	-4%	-2%	13	i
CCn1cc(C(=O)OCC(=O)Nc2cc(Cl)ccc2OC)c(=O)c2ccc(C)nc21	11%	i	5%	i	14	i
Cc1ccc(-n2c(C)cc(/C=C(\C#N)C(=O)Nc3ccc(C)c(C)c3)c2C)cc1	4%	i	0%	i	12	i
SMILES	NTMT1 inh	PTAP-TSG101 blk	GALK inhibitor	OvCa metastasis	DRV1 agonist	B2AR arrestin ag
O=C1NC(=O)C(c2ccccc2[N+](=O)[O-])=C1Nc1ccc(O)c(Cl)c1	45µM*!	nt	nt	6%	-9	nt
Cc1noc(C)c1-c1ccc2ncnc(NCC3CCN(C)CC3)c2c1	-13%	nt	nt	nt	nt	nt
O=C(Nc1nc2ccc(F)cc2s1)c1nc(S(=O)(=O)Cc2ccccc2F)ncc1Cl	8%	i	3%	?	105*	i
O=C(O)c1ccc(Nc2nc3ccccc3n3cnnc23)cc1	13µM*	i	6%	7%	-3	i
COc1ccccc1-c1csc(N2CCC(C(N)=O)CC2)n1	-6%[57.5 µM]	nt	nt	nt	nt	nt
Cc1cc(N2CCN(C)CC2)nc2ccc(NC(=O)Nc3ccccc3Br)cc12	-2%	i	1%	-10%	103*	i
COc1ccc(NC(=O)c2sc3nc4c(cc3c2N)CCCCCC4)cc1	?	i	3%	?	74*	i
CCOc1ccccc1NC(=O)c1sc(-n2nc(C)c(CCC(C)C)c2C)nc1C	7%	i	-4%	-2%	-7	i
CCN(CC)CCNC(=O)c1cc2c(=O)[nH]c3ccc(C)cc3c2s1	?	i	1%	i	7	i
COc1cc(O)c2c(c1)/C=C/C[C@H](O)[C@H](O)C(=O)/C=C\C[C@H](C)OC2=O	25µM*	nt	nt	nt	nt	nt
Cc1cc(C)cc(NC(=O)COc2cccc3c(=O)n(C)ccc23)c1	-6%	i	-5%	i	86*	i
CCOc1ccccc1NC(=O)C(Cc1ccccc1)NS(=O)(=O)c1ccc(Br)s1 (stereo unspecified)	11%	i	0%	?	-11	i
O=C(Cc1csc2ccccc12)NCc1ccc(F)cc1	5%	i	1%	-4%	-19	i
CCC(C(=O)OCCN1CCOC(c2ccccc2)C1C)c1ccccc1 (stereo unspecified)	38%[57.5 µM]	nt	nt	nt	62*	nt
CCc1ccc2c(c1)NC(c1ccc(OC)cc1)=NC(c1ccncc1)=N2	?	i	?	1%	-20	i
O=c1cc(-c2ccc(O)c(O)c2)oc2cc(O)cc(O)c12	32µM*!	nt	nt	-13%	nt	nt
CC(C)(C)OC(=O)N[C@@H](Cc1ccc(O[S+](=O)([O-])c2cccc3cnccc23)cc1)C(=O)N1CCN(c2ccccc2)CC1	15%	nt	nt	nt	nt	nt
